High-throughput results: PubChem BioAssay, National Center for Advancing Translational Sciences (NCATS)
A selection: hits, their analogues and other compounds. The true share with any hit is near 12%.
Gal4-VP16 FLuc: Gal4-VP16 reporter inhibition counter-screen | Drosophila S2 Gal4-VP16 UAS-luciferase, luminescence, 20 h | Potency, µM (titrated, usually from 53.6 µM), for inactives: at the highest dose activity, negative = inhibition, usual class: inhibitors | actives 3.5% (n = 310,000);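 also: Gal4-VP16 expression switched on by copper sulfate through the metallothionein promoter; nearly all actives have a fitted effect of over 50% in size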
ALDH1A1 inh: blocks purified human ALDH1A1 activity. AID 1030. actives 7.3% (n = 220,000). P00352. Purified ALDH1A1, NADH fluorescence, propionaldehyde substrate. Potency, µM (series often up to 75.3 µM), for the others: top-dose activity, negative = inhibition, most hits filed as inhibitors; active = well fitted inhibition curve with a large enough effect, not every such curve was filed as active; inconclusive = small, poorly fitted or top-dose-only effect, or another doubt; inactive = no such curve, though single readings can be large or run the other way;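 also: plate controls were no enzyme wells and a reference inhibitor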
RORg inh: inhibitors of mouse ROR gamma transcriptional activity; P51450; Potency, µM (top dose mostly 53.6 µM), inactives show at the highest dose activity change, negative = inhibition, usual class: inhibitors; Drosophila S2 Gal4-RORgamma UAS-luciferase reporter, 20 h; actives 5.4% (n = 310,000); AID 2551; also: nearly all actives have a fitted effect of over 60% in size
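Stably transfected Drosophila Schneider cells are the test system, with ROR gamma fused to Gal4 and luciferase under UAS control; luminescence is read after 20 hr of 700 uM copper sulfate induction at ambient temperature.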
Sfp PPTase inh: Sfp phosphopantetheinyl transferase inhibition | Q9F4F7 | Biochemical Sfp PPTase activity, qHTS | actives 3.5% (n = 310,000) | Potency, µM, inactives show largest response in the series, negative = inhibition, usual class: inhibitors;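 also: the enzyme is Sfp with the accession as filed and its product quenches rhodamine fluorescence; 0% = enzyme reaction without inhibitor and -100% = no enzyme wells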
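Step 1, compound plus 15 nM Sfp-PPTase, 15 min, room temperature. Step 2, add rhodamine-CoA (5 uM) and BHQ-2-YbbR (12.5 uM). Step 3, read 525/598 nm fluorescence at 0 and 30 min.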
PLK1 PBD inh: blocks phosphopeptide binding to human PLK1 polo-box domain | P53350 | Plk1 PBD binding of FITC phosphopeptide, fluorescence polarization | Potency, µM, without a hit: max response, negative = inhibition, usual class: inhibitors | actives 2.8% (n = 360,000); also: series mostly up to about 57 µM; nearly all actives have a fitted effect of over 65% in size
Target sequence (P53350 whole entry, looked up, the tested form may be a part): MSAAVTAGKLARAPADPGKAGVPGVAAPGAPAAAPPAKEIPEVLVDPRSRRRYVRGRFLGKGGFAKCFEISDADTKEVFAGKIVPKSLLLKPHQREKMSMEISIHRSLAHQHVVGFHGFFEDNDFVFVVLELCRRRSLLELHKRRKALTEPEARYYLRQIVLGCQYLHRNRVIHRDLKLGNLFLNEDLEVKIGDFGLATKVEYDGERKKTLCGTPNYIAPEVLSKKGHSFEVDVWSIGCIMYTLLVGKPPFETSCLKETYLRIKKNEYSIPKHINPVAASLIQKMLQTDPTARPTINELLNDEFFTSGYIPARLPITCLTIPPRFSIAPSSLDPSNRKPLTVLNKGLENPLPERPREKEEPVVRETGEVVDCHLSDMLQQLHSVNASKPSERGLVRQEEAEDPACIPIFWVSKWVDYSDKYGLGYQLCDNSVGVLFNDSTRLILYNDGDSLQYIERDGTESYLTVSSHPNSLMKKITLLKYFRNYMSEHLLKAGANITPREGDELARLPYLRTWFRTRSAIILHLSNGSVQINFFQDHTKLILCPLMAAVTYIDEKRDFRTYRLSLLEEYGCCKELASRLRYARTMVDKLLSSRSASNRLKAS
* hit, by the source's call; ? = inconclusive; . = no result shown; ! = a repeat was not active; [ ] = remark or other dose. Unless noted, calls follow the shape of the dose curve; as a rule, active = well fitted curve in the direction sought with a large enough effect; inconclusive = small, poorly fitted or top-dose-only effect, or another doubt; inactive = no such curve, though single readings can be large; an effect the other way counts as inactive or inconclusive. Unless noted, % is scaled to controls: 0 for no effect and ±100 for the full control effect; potency is read from the fitted curve at half-maximal effect.

SMILES | Gal4-VP16 FLuc | ALDH1A1 inh | RORg inh | Sfp PPTase inh | PLK1 PBD inh
Cn1sc(NC(=O)c2ccc(Cl)cc2)nc1=O | -9% | 22µM* | -13% | 56µM* | -8%
CCOC(=O)c1ccc(NC(=O)c2nc[nH]c2C(=O)NC2CCN(C(=O)OC(C)(C)C)CC2)cc1 | ? | . | -35% | 18% | -6%
COc1cccc(C2CC(c3cccs3)=NN2C(=S)Nc2ccccc2)c1OC (stereo not drawn) | 2% | -10% | 8.9µM* | -2% | 9%
Clc1nc2ccccc2nc1Cl | -6% | -10% | 2% | . | .
O=C(c1ccc(N2CCN(C3CC(=O)N(Cc4cccs4)C3=O)CC2)cc1)c1cccnc1 (stereo not drawn) | 0% | 3.2µM* | 25% | 0% | 1%
O=C(O)c1c(Cl)nc2ccccn12 | -11% | -1% | 11% | 14% | -15%
NC1=NC(=O)CC(C(=O)NCc2ccccc2)S1 (stereo not drawn) | -1% | 18µM* | -9% | 14% | -9%
O=c1c(-c2ccco2)[n+]([O-])c2ccccc2n1OCc1c(F)cccc1F | 2% | . | 27% | 50µM* | ?
CCn1c(CCc2ccccc2)nc2ccccc21 | ? | . | ? | -7% | -9%
CSc1nccn1C(=O)c1ccccc1[N+](=O)[O-] | . | . | . | 40µM* | ?
CC(=O)Nc1nnc(-c2c(-c3c(Cl)cccc3Cl)noc2C)o1 | ? | -1% | 10µM* | 12% | -3%
O=C(N/C(=C/c1cn(-c2ccccc2)nc1-c1ccccc1)C(=O)N1CCOCC1)c1ccc(Cl)cc1Cl | -2% | 16µM* | -16% | 12% | -16%
CN(C)c1cc(-c2cccc(NS(C)(=O)=O)c2)ncn1 | -6% | ? | 13% | -8% | .
COC(=O)[C@H](CC(C)C)NC(=O)CC[C@H]1O[C@@H](n2cc(C)c(=O)[nH]c2=O)C[C@@H]1O | . | . | . | . | -5%
CC(C)(C)c1cc(CCC(=O)N2CCC2)cc(C(C)(C)C)c1O | -97% | . | 13µM* | 5% | 1%
O=C1C(=O)N(CCCN2CCOCC2)C(c2ccc([N+](=O)[O-])cc2)/C1=C(/O)c1ccc2c(c1)OCO2 (stereo not drawn) | 0% | . | -1% | -20% | -15%
CC(C)CNC(=O)C1(C)CCCCCN1Cc1ccccc1-c1ccccc1 (stereo not drawn) | . | . | . | . | -6%
O=[N+]([O-])c1ccc(CCO)cc1 | 3% | -5% | 4% | . | .
Cc1ccc(C(=O)N2C(CC(=O)Nc3ccc(Cl)cc3)C(=O)NC3CCCCC32)cc1 (stereo not drawn) | -8% | 9% | -16% | -11% | 4%
Cc1ccc(CN2C(=O)CCC2C(=O)NCCN(CC(C)C)CC(C)C)cc1 (stereo not drawn) | 4% | 22µM* | -35% | 4% | 0%
CCn1cnc2sc(-c3ccccc3)cc2c1=O | -16% | 14µM* | -3% | 2% | -2%
Cc1ccc(N2CC(O)CSC2=Nc2ccccc2)cc1 (stereo not drawn) | . | . | . | . | -6%
COc1ccc(C#Cc2cccc(-c3nc(C(=O)N4CCN(C)CC4)cc4c3[C@H](CCO)N(S(=O)C(C)(C)C)C4)c2)cc1OC (stereo partly drawn) | . | . | . | . | -1%
COc1ccc(-c2ccc(SCC(=O)c3ccc(F)cc3)nn2)cc1OC | -29% | 16µM* | 17% | 14% | -13%
C[C@H](CO)N1C[C@H](C)[C@H](CN(C)S(=O)(=O)c2ccc(Cl)cc2)OCc2ccccc2-c2c(n(C)c3ccccc23)C1=O | . | . | . | . | -24%
SMILES | Gal4-VP16 FLuc | ALDH1A1 inh | RORg inh | Sfp PPTase inh | PLK1 PBD inh
CC1(C)CC(CCC(=O)NC(=S)Nc2ccccc2Cl)C(=O)O1 (stereo not drawn) | ? | 13µM* | 18µM* | 3% | -6%
Cc1ccc(NC(=O)CN2CCOCC2)cc1C | 5% | . | 4% | 9% | -4%
CCNC(=O)CC1C(=O)N(c2ccc(OC)cc2)C(=O)N1Cc1ccc(OC)cc1 (stereo not drawn) | -4% | -2% | 1% | 4% | 30µM*
C=CCNc1nc(NCc2ccc(N(C)C)cc2)c2sc(-c3ccccc3)cc2n1 | . | . | . | . | -15%
CCOc1ccc2nc3c(cc2c1)CN(CCCO)C(=NCCOC)S3 | 18% | 3% | 44% | -26% | 11µM*
O=C(c1ccco1)N1CCC2(CCN(Cc3nccs3)CC2)CC1 | 1% | -7% | 7% | 21% | .
O=C(Nc1ccc(OC(F)F)cc1)c1ccccn1 | -1%[10 µM] | -6% | -10% | -7% | -4%
CC(=O)NNC(=O)c1cc2sccc2s1 | -10% | 8% | -12% | 5% | -13%
O=C1OC(c2ccc(F)cc2)=C/C1=C\c1ccc(O)cc1 | ? | . | 6.3µM* | -17% | -29%
COc1ccc(C(N)c2csc(Nc3ccc(S(C)(=O)=O)cc3)n2)cc1 (stereo not drawn) | . | . | . | . | -12%
COc1ccc(C(=O)Nc2cc(-c3nn4c(C)nnc4s3)ccc2C)cc1 | 3% | 4% | 22% | 4% | -8%
CC(C)(C)c1cc(CN2CCCCC2)cc(C(C)(C)C)c1O | ? | 14µM* | -25% | 35µM* | .
c1ccc(-c2ccccc2-c2nc(-c3ccncc3)no2)cc1 | ? | ? | 8.9µM* | ? | -21%
COc1ccc(-c2ccc(CN3C(C)C(=O)N(Cc4cn(CCC5OCCO5)nn4)CCS3(=O)=O)cc2)cc1OC (stereo not drawn) | . | . | . | . | -13%
COc1ccc2[nH]c3c(=O)n(Cc4ccc(C(=O)N5CCCCCC5)cc4)c(=S)[nH]c3c2c1 | 11% | 6% | -6% | 9% | -3%
CCOC(=O)N1CCN(C2CC(=O)N(c3ccccc3)C2=O)CC1 (stereo not drawn) | 0% | -2% | -9% | 19% | -1%
Cc1ccc(OCc2cc(C(=O)N(C)CC3CCOCC3)no2)cc1C | -6% | . | 26% | 6% | -5%
CCOC(=O)CSc1c(-c2ccccc2)c2cc(Cl)ccc2[nH]c1=O | ? | ? | -1% | -24% | -28%
COc1ccc(CN=C2NN=C(c3cccc(OC)c3)CS2)cc1 | -23% | 8.9µM* | 4% | ? | ?
CC[C@@H](C(=O)[C@@H](C)[C@@H](O)[C@H](C)CCc1ccc(C)c(O)c1C(=O)O)[C@H]1O[C@](CC)([C@H]2CC[C@](O)(CC)[C@H](C)O2)C[C@@H]1C | 6.3µM* | . | ? | -17% | ?
CN(Cc1ccccc1)Cc1nc2scc(-c3ccccc3)c2c(=O)[nH]1 | ? | ? | 3.2µM* | 0% | -1%
Cc1ccc(-c2csc(NCCn3c(-c4ccncc4)nc4cc(C(F)(F)F)ccc43)n2)cc1 | . | . | . | . | -16%
COc1cccc(NC(=S)N2CCCN(Cc3ccc(F)cc3)C2)c1 | ? | ? | 3.5µM* | -7% | -19%
CC(=O)Nc1ccc(S(=O)(=O)NC2=C(N3CCN(Cc4ccccc4)CC3)C(=O)c3ccccc3C2=O)cc1 | 3% | 16µM* | ? | 7% | -6%
Cc1cccc(C(=O)Oc2cccc3c(O)cccc23)c1 | ? | . | -28% | ? | -10%
CCc1cc(C(=O)NC2CCCc3c2cnn3-c2ccc(F)cc2F)no1 (stereo not drawn) | . | . | . | . | 1%
COC(=O)/C=C1\SC(=NC(=O)c2ccc(-c3ccccc3)cc2)NC1=O | . | . | . | . | 19µM*
